Screens as filed in PubChem.
A selection: hits, their analogues and other compounds. The true share with any hit is near 2.7%.
TrxR1 inh = inhibitors of rat thioredoxin reductase 1; Potency, µM (top dose mostly 114 µM), for inactives: at the highest dose activity change, negative = inhibition, usual class: inhibitors; actives 1% (n = 390,000); recombinant rTrxR1, NADPH fluorescence consumption, selenite substrate; O89049; AID 588453; further: on the % scale 0 is the no-effect control and ±100 the full control effect; nearly all actives have a fitted effect of over 65% in size
Target sequence (O89049 whole entry, looked up): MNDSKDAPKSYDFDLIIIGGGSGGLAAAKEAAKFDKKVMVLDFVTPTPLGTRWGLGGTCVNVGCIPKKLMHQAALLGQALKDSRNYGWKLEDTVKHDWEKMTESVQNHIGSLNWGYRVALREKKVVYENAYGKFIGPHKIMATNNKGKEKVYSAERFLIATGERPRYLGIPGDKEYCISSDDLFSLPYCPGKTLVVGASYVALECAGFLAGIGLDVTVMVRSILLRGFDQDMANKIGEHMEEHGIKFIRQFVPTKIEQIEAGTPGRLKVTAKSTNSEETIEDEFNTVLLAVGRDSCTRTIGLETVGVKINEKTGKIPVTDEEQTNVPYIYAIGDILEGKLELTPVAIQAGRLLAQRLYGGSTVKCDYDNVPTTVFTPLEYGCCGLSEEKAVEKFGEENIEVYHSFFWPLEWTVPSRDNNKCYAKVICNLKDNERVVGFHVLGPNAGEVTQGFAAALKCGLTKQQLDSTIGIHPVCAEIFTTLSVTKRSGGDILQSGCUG
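Rat TrxR1 (90 nM in the dispensed reagent) was pre-reduced with 400 uM NADPH for 5 min at room temperature, then incubated with compound for 15 min. After 400 uM selenite was added, NADPH fluorescence (Ex 340/Em 450 nm) was followed for 8 min.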
GLP1R inv ag = inverse agonists of human GLP-1 receptor; HEK293 GLP-1R CRE-luciferase, luminescence, 24 h; GLP-1R form is constitutively active; actives 1.6% (n = 410,000); P43220; Potency, µM (doses to about 38.3 µM), for inactives: top-dose activity change, negative = inhibition, hits mostly inhibitors; AID 624417; further: on the % scale 0 is the no-effect control and ±100 the full control effect; nearly all actives have a fitted effect of over 55% in size
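qHTS in 1536-well format: reporter HEK293 cells expressing constitutive GLP-1R activity in DMEM + 10% Nu serum, 24 hr with compounds at 37 deg C, luminescence read after 12 min with detection reagent.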
TrxR1 substrate = rat thioredoxin reductase 1 substrate activity; purified TrxR1 substrate turnover, NADPH consumption readout; Potency, µM (titrated, usually from 114 µM), for the others: top-dose activity change, negative = substrate turnover; actives 0.01% (n = 390,000); further: on the % scale 0 is the no-effect control and ±100 the full control effect; nearly all actives have a fitted effect of over 50% in size
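Rat TrxR1, dispensed at 90 nM, was prereduced with 400 uM NADPH (final) for 5 min at ~22 deg C, then incubated with compound 15 min before 400 uM selenite. A first-read NADPH fluorescence drop versus no-compound background flagged substrates.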
GLP-1R agonist = GLP-1 receptor (human) agonism | HEK293 GLP-1R CRE-luciferase, luminescence, 4-6 h; cells express a hypersensitive GLP-1R form | Potency, µM (series often up to 45.6 µM), without a hit: top-dose activation, most hits filed as activators | actives 0.007% (n = 380,000); further: % of control where 0% means no effect
IDH1 R132H inh = human IDH1 R132H inhibition; O75874; IDH1-R132H enzyme, NADPH consumption, diaphorase/resazurin fluorescence; actives 0.093% (n = 390,000); Potency, µM (series often up to 76.6 µM), without a hit: at the highest dose activity change, negative = inhibition, usual class: inhibitors; AID 602179; further: on the % scale 0 is the no-effect control and ±100 the full control effect; nearly all actives have a fitted effect of over 65% in size
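IDH1-R132H (0.5 ug/mL) preincubated 30 min with compound, then NADPH (0.016 mM) and alpha-KG (2 mM) added; 80 min at RT, pH 7.5. Remaining NADPH coupled via diaphorase/resazurin to fluorescence (540/590 nm); concentration-response curves normalized to no-enzyme control.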
GLP1R cytotox = cytotoxicity counter-screen for GLP-1 receptor inverse agonists; HEK293 cAMP-luciferase reporter cells, luminescence, 24 h; Potency, µM (doses to about 38.3 µM), for inactives: at the top dose activity change, negative = inhibition, hits mostly inhibitors; actives 0.13% (n = 410,000);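 further: loss of luciferase light is scored as toxicity; on the % scale 0 is the no-effect control and ±100 the full control effect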
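1536-well qHTS counterscreen of the MLSMR; 200 cells/uL, 12 h pre-incubation, 23 nL cpd, 24 h at 37 deg C 5% CO2, luciferase detection reagent, 12 min RT, luminescence. Inhibition = undesired.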
* hit, by the source's call; ? = inconclusive; nt = no result given; [ ] = dose if it differs, or a comment. The call rests on the fitted dose curve; in most records, active means well fitted curve in the direction sought with a large enough effect; inconclusive means small, poorly fitted or top-dose-only effect, or another doubt; inactive means no such curve, though single readings can be large; an effect the other way counts as inactive or inconclusive. Potency means the concentration at half of the fitted maximal effect.

SMILES	TrxR1 inh	GLP1R inv ag	TrxR1 substrate	GLP-1R agonist	IDH1 R132H inh	GLP1R cytotox
CCOc1ccc(S(=O)(=O)Nc2ccc3c(c2)N(C(C)=O)CCC3)cc1	9.5%[57.1 µM]	3.6%	4.9%[57.1 µM]	nt	5.7%	-5.9%
Cc1ccc(-c2cn3cccnc3n2)cc1NC(=O)Cc1ccccc1	-11.2%[57.1 µM]	1.4%	71.8%[57.1 µM]	nt	7.5%	-19.7%
CCc1ccccc1-n1nnnc1SCC(=O)Nc1ccc(N2CCN(C)CC2)cc1	22.4%	1.78µM*	-3.4%	6.9%	-8.2%	-8.4%
O=C(O)/C=C/C(=O)N1N=C(c2ccco2)CC1c1ccco1 (configuration not stated)	14.8%[57.1 µM]	-6.1%	15.5%[57.1 µM]	-0.2%	1.1%	2.4%
Cc1ccccc1C(=O)NNC(=O)/C=C\C(=O)O	7.08µM*	?	-0.2%	-0.7%	10.8%	?
CCC(=O)Nc1sc2c(c1C(=O)Nc1ccccc1C)CCC(C)C2 (configuration not stated)	13.7%[57.1 µM]	1.3%	5.4%[57.1 µM]	nt	0.0%	1.1%
O=C(CSc1ccccc1)N(c1ccc(Br)cc1)c1nccs1	37.5%	11.2µM*	3.1%	13.2%	8.4%	-1.1%
Cc1ccsc1CN(C(=O)c1oc2cc(Br)ccc2c1C)C1CCS(=O)(=O)C1 (configuration not stated)	-3.2%	?	-15.6%	nt	nt	-13.2%
CC(C)NC1=C(Cl)C(=O)c2ccccc2C1=O	?	0.0%	0.0%[57.1 µM]	11.3%	-7.3%	5.62µM*
Cc1ccc(-c2nnc(SCC(=O)NCCC(C)C)nc2-c2ccc(C)cc2)cc1	1.0%[57.1 µM]	-20.5%	-6.2%[57.1 µM]	nt	43.2%	0.9%
Cc1ccc(NC(=O)N2CCN(C)c3ncccc32)cc1C	4.0%	10.6%	0.0%	-5.2%	-3.1%	-8.4%
CSc1ccc(Cl)c(C(=O)NCCOc2cc(C(C)C)ccc2C)c1	10.0%	11.2µM*	-7.2%	-2.6%	3.5%	3.4%
COc1cccc(N2CCN(C(=O)C3CCC(CNS(=O)(=O)c4ccc(Br)s4)CC3)CC2)c1 (configuration not stated)	-24.8%	-29.8%	-20.3%	nt	-9.3%	-8.5%
O=C(COc1ccc(S(=O)(=O)N2CCOCC2)cc1)N1CCOCC1	-14.2%	19.0%	-13.8%	-0.1%	-8.3%	17.9%
Cc1oc(-c2ccc(Cl)cc2)nc1CS(=O)CC(=O)NC1CCCCCC1 (configuration not stated)	?	?	-3.4%	11.4%	-8.8%	2.6%
COc1ccccc1N1C(=O)CC(N(O)c2ccccc2)C1=O (configuration not stated)	-55.6%	-11.7%	3.8%[57.1 µM]	5.9%	6.4%	5.9%
Cc1cc(=S)cc(C)n1CCO	35.5µM*	16.2%	0.1%	-0.1%	7.4%	-11.2%
COc1ccc(C2=Nn3c(nnc3C3CCCCC3)SC2)cc1OC	2.7%	105.3%	-4.2%	3.16µM*	-0.6%	2.0%
Cc1c(N(C)C)nc2ccccc2c1N	10.2%[57.1 µM]	13.1%	6.9%[57.1 µM]	4.4%	-1.9%	7.4%
Cc1cc(C(=O)NN)c(C)o1	17.5%	6.7%	2.2%	3.5%	1.1%	3.9%
O=C(NC(=S)Nc1ccc(N2CCCCC2)c(Cl)c1)c1cccs1	-16.5%	0.0%	5.4%	-3.5%	1.8%	2.82µM*
CCc1ccc(CSc2nccn2-c2ccccc2)cc1	3.8%	6.31µM*	6.4%[57.1 µM]	15.2%	3.8%	0.0%
Cc1nn(C)cc1/C=N/NC(=S)Nc1ccc(Cl)cc1Cl	7.7%	-17.9%	-5.4%	-1.3%	-5.1%	-14.0%
Cc1ccc(C(C2=C(O)CC(C)(C)CC2=O)C2C(=O)CC(C)(C)CC2=O)s1 (configuration not stated)	10µM*	-26.2%	6.2%	0.1%	2.4%	0.0%
COc1ccccc1NC(=O)C(=O)NCCc1csc(-c2cccc(F)c2)n1	6.3%[57.1 µM]	1.6%	-9.0%[57.1 µM]	nt	7.1%	25.9%
SMILES	TrxR1 inh	GLP1R inv ag	TrxR1 substrate	GLP-1R agonist	IDH1 R132H inh	GLP1R cytotox
CCc1ccccc1NC(=O)C1CCN(c2nc3ccccc3[nH]2)CC1	12.1%[57.1 µM]	7.7%	2.6%[57.1 µM]	nt	8.9%	-4.4%
CCN(CC)S(=O)(=O)c1ccc(NC(=O)NCc2noc3ccc(C)cc23)cc1	13.7%	10µM*	-6.3%	nt	0.0%	-30.5%
CCCC(NC(=S)NCC1CCCO1)C12CC3CC(CC(C3)C1)C2 (configuration not stated)	27.3%[57.1 µM]	5.62µM*	7.3%[57.1 µM]	13.0%	2.9%	?
C[N+]1(CC(=O)c2ccc(I)cc2)CCCc2ccccc21 (configuration not stated)	1.5%	nt	-4.1%	nt	nt	nt
COc1ccc(S(=O)(=O)n2ccc(C(C)Oc3ccc(-c4ccccc4)c(F)c3)n2)cc1 (configuration not stated)	26.2%[57.1 µM]	8.91µM*	15.0%[57.1 µM]	4.4%	8.9%	-0.2%
c1ccc(-c2ccc(-c3cnc4n3CCCCC4)cc2)cc1	20.9%[57.1 µM]	5.01µM*	8.2%[57.1 µM]	-0.9%	11.0%	?
Cc1ccc(S(=O)(=O)N(CC(=O)Nc2cccnc2)c2cccc([N+](=O)[O-])c2)cc1	-18.7%	?	-14.9%	15.5%	16.9%	?
CN(CC(=O)Nc1ccccc1C(F)(F)F)Cc1c(O)ccc2ccccc12	?	?	7.2%[57.1 µM]	6.9%	14.7%	2.7%
COc1nc(NCc2ccco2)nc(NC2CCCCC2)n1	-12.8%	?	-8.4%	27.5%	3.8%	-0.5%
CCCNC(=S)Nc1cc2oc3ccccc3c2cc1OC	-15.4%	8.91µM*	-6.1%	-5.5%	9.4%	-14.5%
CC(C1CC1)N(Cc1ccccc1)C(=S)Nc1cccc(C(F)(F)F)c1 (configuration not stated)	-2.0%[57.1 µM]	10µM*	-6.4%[57.1 µM]	1.1%	3.1%	-8.5%
O=C(/C=C/c1ccco1)Nc1ccc(N2CCCC2)cc1	31.6µM*	12.3%	-3.3%	-7.8%	12.8%	-21.3%
O=C(CSc1nc2ccccc2nc1SCC(=O)N1CCCCC1)N1CCCCC1	-2.6%	10µM*	-2.9%	-1.1%	-4.5%	?
CCOc1ccc(-n2c(=O)c3c(C)c(C)sc3n(Cc3c(F)cccc3Cl)c2=O)cc1	18.6%	0.2%	8.8%	nt	nt	-9.3%
O=C(O)c1ccc2c(ccc3nn(-c4ccc(/C=C/c5ccc(-n6nc7ccc8cc(C(=O)O)ccc8c7n6)cc5[S+](=O)([O-])[O-])c([S+](=O)([O-])[O-])c4)nc32)c1	?	nt	452.1%	nt	nt	nt
CCCCN1CC(COCc2ccccc2)Oc2cccc(F)c2S1(=O)=O (configuration not stated)	10.0%	?	-5.9%	-7.4%	3.7%	9.2%
